# Test results as given in the supplement of paper PMC10338343.
# ± gives the standard deviation.
# Test system: MILI (PIWIL2) piRISC loaded with piRNA #1 (26 nt)
# Experiment: pre-steady-state target cleavage rate (min^-1); guide: piRNA #1 5'p-UGAGGUAGUAGGUUGUAUAGUAUCCA; MIWI and MILI are mouse PIWI proteins and EfPiwi is from a freshwater sponge; tags in brackets are library labels; higher = faster piRNA-guided slicing of the target
# Details: auxiliary factor: 500 nM mouse GTSF1
# Outline: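 Cleave-'n-Seq measured uncleaved targets by sequencing after a transcribed, DNA-blocked target RNA library […] was mixed with 1 nM active affinity-purified piRISC holding one synthetic guide, with or without 500 nM GTSF1 partner protein, at 33 °C in HEPES–potassium acetate buffer for 0–8 or 0–960 min. Counts were normalised to depth and to weakly complementary targets, three trials were pooled, and k3 was capped at 0.0001 min^-1. A burst-and-steady-state fit gave the pre-steady-state cleavage rate.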
# 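Also: 1 nM active piRISC with 0.1 nM target library at 33 °C single turnover.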
row,Sequence,pre-steady-state target cleavage rate
1,GGAGAGGAUACUAAAGAACCUACUACCUCA,0.179 ± 0.0099
2,GGAGACCUUACUAUACAACCUACUAUCCUCA,0.194 ± 0.022
3,GGAGACCUAACUAUUCAACCUACAACCUCA,0.129 ± 0.021
4,GGAGACCUAUGAUUACUACCUACUUCCUCA,0.00322 ± 0.0022
5,GGAGACCUAAGUAUACUACCUACUACCUCA,0.0377 ± 0.0069
6,GGAGACCUAUCUAAACAACCUACAACCUCA,0.0563 ± 0.0063
7,GGAGACCUAUCUCAUACAACCUACUACCUCA,0.0664 ± 0.01
8,GGAGACGAUACUAUAGAACCUACUACCUGA,0.0908 ± 0.021
9,GGAGACCUAUCAAAACAACCUACUACCUCA,0.0082 ± 0.0029
10,GGAGACCAUACUAAACAACCUACUAGCUCA,0.165 ± 0.03
11,GGAGACCUAUGUAUACAACGUACUACCACA,0.00942 ± 0.003
12,GGAGACCUAUGAUAAAACCUACUACCUCA,0.00798 ± 0.0023
13,GGAGACCAUACUAUAGAACGUACUACCUCA,0.00933 ± 0.0017
14,GGAGACCUAUGAUUACAACCUACUAUCCUCA,0.00664 ± 0.0027
15,GGAGACCUAUGUAUACGACCUACUACCUCA,0.0178 ± 0.0033
16,GGAGACCUAUGAUAUGUACCUACUACCUGCA,< 0.0001
17,GGAGACCUUACUAUACAACCUACUUCGUCA,0.0614 ± 0.015
18,GGAGACCUAUCUAUUCAACCUACUUCCUCA,0.0412 ± 0.0086
19,GGAGACCUAUGAUAACAACCUACGACCUCA,0.0039 ± 0.0025
20,GGAGACCUAACUAUACAACCUACUACUCA,0.141 ± 0.033

row,Sequence,pre-steady-state target cleavage rate
1,GGAGACCAUACUUUACUACCUACUACCUCA,0.129 ± 0.015
2,GGAGUGGAUACUAUUGUACCUACUACCUCA,0.115 ± 0.0083
3,GGAGACCAUACUUUACAACCUACUAGCUCA,0.0628 ± 0.015
4,GGAGUGGAUACUAUACAACCUACUUGGUCA,< 0.0001
5,GGAGUGGAUACUAUAGUUCCUACUACCUCA,0.169 ± 0.0095
6,GGAGACCUAACUAAACAACCUACUAGCUCA,0.0613 ± 0.018
7,GGAGACCUAUGUAUACAACCUACUAUCCUCA,0.0887 ± 0.011
8,GGAGACCUAUGAAUACAACCUAUCUACCUCA,0.00974 ± 0.0026
9,GGAGACCUUACUAUUCAACCUACUAGCUCA,0.0771 ± 0.014
10,GGAGUGGAAACUAAACAACCUACUACCUCA,0.201 ± 0.02
11,GGAGACCUAUGAUAAACAACCUACUACCUCA,0.00811 ± 0.0029
12,GGAGACCUUACUAUACAACCUACAACCACA,0.0494 ± 0.013
13,GGAGAGGAUACUAUACUACCUACUACCACA,0.171 ± 0.016
14,GGAGACCUAUGAUUACAACGUACUACCUCA,0.00443 ± 0.0016
15,GGAGACCUAUGAAUACAACCUACUACCACA,0.00626 ± 0.0028
16,GGAGACCUAACUUUACAACCUACUACGUCA,0.0224 ± 0.01
17,GGAGACCUAACUAUACAUGCUACUACCUCA,0.0788 ± 0.013
18,GGAGACCUAUGAAUACAACCUACUACCUA,0.00429 ± 0.0026
19,GGAGUGGAAACUAUACAACCUACUAGCUCA,0.0453 ± 0.013
20,GGAGACCUUACUAAACAAGCUACUACCUCA,0.231 ± 0.018
